# Measured values published in PubChem BioAssay (NCATS).
# Unmarked numbers belong to inactive results. Inconclusive results are not listed. Activity calls are given as the source filed them. Unless noted, calls come from the whole dose curve; as a rule, active = well fitted curve in the direction sought with a large enough effect; inconclusive = small, poorly fitted or top-dose-only effect, or another doubt; inactive = no such curve, though single readings can be large; an effect the other way counts as inactive or inconclusive.
# How the values were obtained:
# [1] = qHTS assay to identify inhibitors of the type 1 interferon - major histocompatibility complex class I in skeletal muscle: Counter screen cell viability and HiBit confirmation (AID 1347412); settings: iHSKM muscle cells + IFN-b, HiBiT or CellTiter-Glo, 24 h, at 45.9 µM (top of the series); note: % is set by controls: 0 for no effect and ±100 for the full control effect; nearly all actives have a fitted effect of over 60% in size
# Procedure, shortened: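 Myoblasts (C25cl48, HLA-B HiBiT) seeded in medium without dexamethasone, IFN-b 4 ng/ml added except unstimulated columns; 1 hr later compounds pinned (12-pt 1:3, top 46 uM final). Incubated 24 hrs, lysed 10 min, luminescence measured.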
# astro = assay: Drug repurposing screens with cells derived from glioblastoma tumor samples (AID 1345199); settings: viability, ATP luminescence, 48 h; series mostly up to 45.9 µM; note: nearly all actives have a fitted effect of over 40% in size; note: potency is the fitted concentration of half-maximal effect; for activity, negative = cell killing: % is set by controls: 0 for no effect and ±100 for the full control effect
# Procedure, shortened: (§1)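 Primary testing used CD133+ neurospheres from four GBM patients, seven concentrations, 48 h exposure and ATP-based viability; confirmation added three slower-growing patient lines.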
# [2] = as above; settings: GBM patient neurospheres viability, ATP luminescence, 48 h
# Procedure, shortened: as §1
# [3] = target: Nuclear receptor subfamily 1 group I member 2 (Rattus norvegicus) (UniProt Q9R1A7); assay: qHTS assay for small molecule activators of the rat pregnane X receptor (rPXR) signaling pathway (AID 651751; call rule not given here; note: 0% is about no effect); settings: rPXR reporter cells, luciferase (One-Glo), 24 h
# Sequence of Nuclear receptor subfamily 1 group I member 2 (Rattus norvegicus) (Q9R1A7 whole entry, looked up): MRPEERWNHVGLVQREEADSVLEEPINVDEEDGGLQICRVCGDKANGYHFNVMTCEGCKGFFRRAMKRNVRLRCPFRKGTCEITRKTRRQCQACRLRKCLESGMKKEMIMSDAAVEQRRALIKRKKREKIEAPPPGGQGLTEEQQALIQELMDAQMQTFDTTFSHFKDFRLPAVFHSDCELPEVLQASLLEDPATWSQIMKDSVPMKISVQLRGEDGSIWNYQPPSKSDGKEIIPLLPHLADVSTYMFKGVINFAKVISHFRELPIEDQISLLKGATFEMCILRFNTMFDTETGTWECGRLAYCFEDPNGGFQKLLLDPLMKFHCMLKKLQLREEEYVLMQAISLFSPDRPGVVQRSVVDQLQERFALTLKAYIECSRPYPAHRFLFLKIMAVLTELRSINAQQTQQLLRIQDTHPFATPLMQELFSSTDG
# [4] = qHTS assay for small molecule activators of the human pregnane X receptor (PXR) signaling pathway (AID 720659; call rule not given here; note: 0% is about no effect); settings: DPX-2 HepG2 CYP3A4-luciferase, 24 h; series mostly up to 92.3 µM
structure (smiles),measurement,setting,value
NC(=NCc1ccccc1)NC(=O)c1nc(Cl)c(N)nc1N,"activity change, negative = inhibition",[1]; HiBiT,-27.7%
same,"activity change, negative = inhibition",[1]; Viability,-20.2%
O=C(O)c1cccc(-c2noc(-c3ccccc3F)n2)c1,Potency,astro,2.51 µM (active)
CC(C)c1ccc2oc3nc(N)c(C(=O)O)cc3c(=O)c2c1,Potency,astro,1.78 µM (active)
Oc1ccc(OCc2ccccc2)cc1,"activity, negative = cell killing","[2]; at 20 µM (top of the series), tumour line C",4.55%
same,"activity, negative = cell killing","[2]; at 21.2 µM (top of the series), tumour line B",-21.3%
same,Potency,astro,inactive
COc1cc(C(C)=O)ccc1OCCCN1CCC(c2noc3cc(F)ccc23)CC1,Potency,astro,inactive
CC1(C)NC(=O)N(c2ccc([N+](=O)[O-])c(C(F)(F)F)c2)C1=O,max response,[3],-9.05%
same,outcome,[4],inactive
CCc1nc(N)nc(N)c1-c1ccc(Cl)cc1,Potency,astro,inactive
Cc1c(C(=O)NN2CCCCC2)nn(-c2ccc(Cl)cc2Cl)c1-c1ccc(Cl)cc1,"activity, negative = cell killing","[2]; at 46.1 µM (top of the series), tumour line C",-11.3%
same,Potency,[2]; tumour line A,5.01 µM (active)
same,Potency,astro,35.5 µM (active)
